The nature of test [1]: qHTS assay to identify small molecule antagonists of the estrogen related receptor (ERR) signaling pathway from Tox21 library - cell viability counter screen (AID 1224834). Also: nearly all actives have a fitted effect of over 30% in size. Also: potency is read from the fitted curve at half-maximal effect. In a few lines: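 After 17.5 h of compound exposure at 37 C, ERR cells are incubated with CellTiter-Fluor for 30 min and fluorescence intensity serves as the viability measure.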
In general terms: Quantitative high-throughput screening tests each substance at several concentrations.

Test [2] addresses Luciferin 4-monooxygenase (Photinus pyralis) (UniProt P08659). The test can be described thus: qHTS assay to identify small molecule inhibitors of firefly luciferase (AID 1224835). Also: nearly all actives have a fitted effect of over 25% in size. Also: potency is read from the fitted curve at half-maximal effect. A digest of the protocol: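 Biochemical qHTS: compounds run as interplate titrations against purified firefly enzyme, with D-luciferin and ATP each at its KM concentration. Light output recorded by CCD imaging.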

Test [3] can be described thus: qHTS assay to identify small molecule agonists of the constitutive androstane receptor (CAR) signaling pathway - cell viability counter screen (AID 1224836). Also: nearly all actives have a fitted effect of over 45% in size. Also: potency is read from the fitted curve at half-maximal effect. A digest of the protocol: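 HepG2 cells stably carrying hCAR and a CYP2B6-2.2kb reporter were plated 4 h, then given compounds at 15 concentrations plus PK11195 (final 0.75 uM). After 23 h at 37 C, viability was read by CellTiter-Fluor fluorescence.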

Test [4] can be described thus: qHTS assay to identify small molecule antagonists of the constitutive androstane receptor (CAR) signaling pathway - cell viability counter screen (AID 1224837). Also: nearly all actives have a fitted effect of over 45% in size. Also: potency is read from the fitted curve at half-maximal effect. In a few lines: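 Counter screen run in HepG2-CYP2B6-hCAR cells: 4 hr settle, compound titration (15 concentrations) with 50 nM CITCO, 23 hr at 37 C/5% CO2, CellTiter-Fluor fluorescence.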
Test [5] concerns the target Nuclear receptor subfamily 1 group I member 3 (Homo sapiens) (UniProt Q14994). The test can be described thus: qHTS assay to identify small molecule antagonists of the constitutive androstane receptor (CAR) signaling pathway (AID 1224838). Also: nearly all actives have a fitted effect of over 40% in size. Also: potency is read from the fitted curve at half-maximal effect. A digest of the protocol:
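Cell line: HepG2 double-stable for hCAR and CYP2B6-2.2kb reporter. Agonist: CITCO, 50 nM final. Compounds: 15 concentrations, 24 h, 37 C. Detection: ONE-Glo luminescence.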

Test [6] shares this target. In words: qHTS assay to identify small molecule agonists of the constitutive androstane receptor (CAR) signaling pathway (AID 1224839). Also: nearly all actives have a fitted effect of over 15% in size. Also: potency is read from the fitted curve at half-maximal effect. In a few lines: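 HepG2 cells stably expressing hCAR and a CYP2B6-2.2kb luciferase reporter were treated with compounds at 15 concentrations plus 0.75 uM PK11195 (final) for 24 h at 37 C; luminescence was read after ONE-Glo addition.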

Test [7] can be described thus: qHTS assay to identify small molecule antagonists of the estrogen related receptor signaling pathway with the pleiotropic PPARgamma coactivator (PGC) from Tox21 10K library - cell viability counter screen (AID 1224840; active = well fitted cell-killing curve with a large enough effect in the repeat runs, not every such curve was filed as active; also: nearly all actives have a fitted effect of over 40% in size; also: potency is read from the fitted curve at half-maximal effect). In a few lines:
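Following seeding of 2,000 PGC/ERR cells/well and 6 hours' incubation, test compounds were delivered in DMSO. The plates then sat 17.5 hours at 37 C before a fluorogenic live-cell protease reagent (CellTiter-Fluor) was read after 30 min.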

Test [8] has as its target Thyrotropin receptor (Homo sapiens) (UniProt P16473). The test can be described thus: qHTS assay to identify small molecule agonists of the thyroid stimulating hormone receptor (TSHR) signaling pathway (AID 1224843; calls by dose curve; also: nearly all actives have a fitted effect of over 45% in size). In a few lines:
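TSHR-HEK293 cells in agonist mode, 30 min room-temperature step, then cAMP measured by competitive HTRF (cAMP-d2 with anti-cAMP cryptate) after 1 h at room temperature. Tested at 15 concentrations in triplicate.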

Test [9] in a line: qHTS assay to identify small molecule agonists of the hypoxia (HIF-1) signaling pathway - cell viability counter screen (AID 1224844; calls by dose curve; also: nearly all actives have a fitted effect of over 50% in size). In a few lines: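 Cells (HRE-bla ME-180, 2,000 per well) sat 5 hrs at 37C, got compound for 17 hrs, were read for CCF4-AM FRET, and were finally lysed with CellTiter-Glo for a 30 min room-temperature luminescence read.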
A short description of test [10]: qHTS assay to identify small molecule agonists of H2AX (AID 1224845; active = well fitted activation curve with a large enough effect in the signal ratio in the repeat runs, not every such curve was filed as active; the % refers to the signal ratio). A digest of the protocol: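 Wild-type CHO-K1 cells, plated overnight, exposed 3hr at 37C to 15 concentrations (0.76% DMSO final). Lysed, then HTRF anti-pH2AX (S139) cryptate and anti-H2AX-d2 antibodies, 24 hr room temperature; 665/620 nm emission read.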
The nature of test [11]: qHTS assay to identify small molecule agonists of H2AX - cell viability counter screen (AID 1224847; calls by dose curve; also: nearly all actives have a fitted effect of over 30% in size; also: potency is read from the fitted curve at half-maximal effect). In a few lines:
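Wild-type CHO-K1 cells (10% FBS medium) were plated overnight at 37C, exposed to compounds at 15 concentrations for 3 hr at 37C (0.76% DMSO final), and viability was read as CellTiter-Glo luminescence after 30 min at room temperature.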

Test [12] is described as follows: qHTS RealTime-Glo MT Cell Viability Assay in HepG2 cells - 24 hour (AID 1224867). Also: nearly all actives have a fitted effect of over 50% in size. In a few lines:
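Luminescence read-out: viable HepG2 cells reduce a prosubstrate to a NanoLuc substrate, giving a signal proportional to live cell number. Reads taken at 0, 8, 16, 24, 32 and 40 h of compound exposure at 37 C.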

Test [13] is described as follows: qHTS RealTime-Glo MT Cell Viability Assay in HEK293 cells - 32 hour (AID 1224868). Also: nearly all actives have a fitted effect of over 50% in size. Also: potency is read from the fitted curve at half-maximal effect. In a few lines: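 Nonlytic real-time viability readout: viable cells convert prosubstrate to NanoLuc substrate, giving luminescence proportional to live cell number. HEK293, 600 cells/well, compound added after 5 h, continuous culture at 37 C.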
Test [14] in a line: qHTS assay to identify small molecule agonists of the hypoxia (HIF-1) signaling pathway (AID 1224846; active = well fitted activation curve with a large enough effect in the signal ratio in the repeat runs, not every such curve was filed as active; the % refers to the signal ratio). A digest of the protocol:
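A low-serum medium (0.5% dialyzed FBS) holding 2,000 HRE-bla ME-180 cells per well is preincubated for 5 hrs, dosed with compounds by pintool, and kept a further 17 hrs at 37C, 5% CO2 before CCF4-AM FRET detection of beta-lactamase.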

Test [15] in a line: A CellTox Green Cytotoxicity Assay to monitor cytotoxicity in HEK293 cells - 0 hour (AID 1224869). Also: nearly all actives have a fitted effect of over 50% in size. A digest of the protocol:
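Fluorescence intensity, read at 0, 8, 16, 24, 32 and 40 h of compound treatment, reflected dye binding to DNA of dead HEK293 cells; compounds (23 nL, DMSO) were added 5 h after plating cells with reagent.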

Test [16] can be described thus: qHTS assay to identify small molecule antagonists of the estrogen related receptor signaling pathway with the pleiotropic PPARgamma coactivator (PGC) from Tox21 10K library (AID 1224841; call rule not given here). In a few lines: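 qHTS antagonist format: PGC/ERR cells, 2k/well, compound in DMSO by pin transfer after 6 h attachment, 18 h treatment at 37 C, One-Glo luminescence read at 30 min.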

Test [17] in a line: qHTS assay to identify small molecule agonists of the estrogen related receptor signaling pathway with the pleiotropic PPARgamma coactivator (PGC) from Tox21 10K library (AID 1224842). Also: nearly all actives have a fitted effect of over 15% in size. A digest of the protocol:
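PGC/ERR reporter cell line, 2,000 cells per well, incubated 6 h at 37 C before 23 nL compound in DMSO was added. After 18 h at 37 C, One-Glo luminescence read following 30 min at room temperature.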

Test [18] in a line: qHTS assay to identify small molecule antagonists of the estrogen related receptor (ERR) signaling pathway from Tox21 library (AID 1224848). Also: nearly all actives have a fitted effect of over 50% in size. In a few lines:
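ERR reporter cell line (from NTP) seeded 2,000 cells/well, rested 6 h at 37 C/5% CO2, then pin-dosed with compounds in DMSO. After 18 h at 37 C, ONE-Glo added; luminescence read after 30 min at room temperature.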

The nature of test [19]: qHTS assay to identify small molecule agonists of the estrogen related receptor (ERR) signaling pathway from Tox21 library (AID 1224849; calls by dose curve; also: nearly all actives have a fitted effect of over 15% in size). Particulars: ERR reporter cell line, ONE-Glo luciferase, 18 h; at 92.4 µM (top of the series). In a few lines:
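Screening used an NTP-provided ERR luciferase cell line. Compounds in DMSO were added 6 h after seeding and left 18 h at 37 C before a 30 min ONE-Glo step and luminescence reading.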

In PubChem BioAssay (Tox21) one finds Potency, outcome and activity change, positive = activation data, which are given here for 8 compounds.

Structures are written as SMILES. Where “and” joins values, the source holds several entries; their conditions need not be identical. Identical values can stand only once. Inconclusive results are not listed. Some compounds were tested as several samples or in several runs, with calls that do not always agree. Calls of active or inactive are those of the source. Unless noted, calls follow the shape of the dose curve; as a rule, active = well fitted curve in the direction sought with a large enough effect in the repeat runs; inconclusive = weak or mixed curves; inactive = no such curve, though single readings can be large; an effect the other way counts as inactive or inconclusive.
% is scaled to controls: 0 for no effect and ±100 for the full control effect.

Luciferin 4-monooxygenase (Photinus pyralis), sequence (P08659 whole entry, looked up): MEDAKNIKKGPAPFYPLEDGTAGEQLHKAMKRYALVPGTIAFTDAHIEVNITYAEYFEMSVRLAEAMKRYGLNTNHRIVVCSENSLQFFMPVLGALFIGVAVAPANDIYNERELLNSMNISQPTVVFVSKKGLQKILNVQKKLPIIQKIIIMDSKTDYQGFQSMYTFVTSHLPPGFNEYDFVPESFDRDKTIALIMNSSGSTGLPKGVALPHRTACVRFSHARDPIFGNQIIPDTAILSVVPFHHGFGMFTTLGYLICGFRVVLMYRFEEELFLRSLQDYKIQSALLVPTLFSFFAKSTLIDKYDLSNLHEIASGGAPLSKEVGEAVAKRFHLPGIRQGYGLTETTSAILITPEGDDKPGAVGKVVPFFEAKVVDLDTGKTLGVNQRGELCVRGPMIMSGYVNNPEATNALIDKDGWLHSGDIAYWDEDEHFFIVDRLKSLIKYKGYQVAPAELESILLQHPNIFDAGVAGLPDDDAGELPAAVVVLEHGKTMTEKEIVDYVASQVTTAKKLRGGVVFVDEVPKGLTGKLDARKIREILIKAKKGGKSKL
Nuclear receptor subfamily 1 group I member 3 (Homo sapiens), sequence (Q14994 whole entry, looked up): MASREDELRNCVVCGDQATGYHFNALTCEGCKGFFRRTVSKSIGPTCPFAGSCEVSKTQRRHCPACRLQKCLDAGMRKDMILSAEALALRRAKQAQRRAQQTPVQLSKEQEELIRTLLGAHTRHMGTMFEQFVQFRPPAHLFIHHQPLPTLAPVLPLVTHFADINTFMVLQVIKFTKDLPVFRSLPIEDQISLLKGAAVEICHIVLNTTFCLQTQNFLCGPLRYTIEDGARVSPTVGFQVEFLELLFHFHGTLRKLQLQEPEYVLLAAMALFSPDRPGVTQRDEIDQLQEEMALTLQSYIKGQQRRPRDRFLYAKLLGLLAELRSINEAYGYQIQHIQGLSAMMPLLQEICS
Thyrotropin receptor (Homo sapiens), sequence (P16473 whole entry, looked up): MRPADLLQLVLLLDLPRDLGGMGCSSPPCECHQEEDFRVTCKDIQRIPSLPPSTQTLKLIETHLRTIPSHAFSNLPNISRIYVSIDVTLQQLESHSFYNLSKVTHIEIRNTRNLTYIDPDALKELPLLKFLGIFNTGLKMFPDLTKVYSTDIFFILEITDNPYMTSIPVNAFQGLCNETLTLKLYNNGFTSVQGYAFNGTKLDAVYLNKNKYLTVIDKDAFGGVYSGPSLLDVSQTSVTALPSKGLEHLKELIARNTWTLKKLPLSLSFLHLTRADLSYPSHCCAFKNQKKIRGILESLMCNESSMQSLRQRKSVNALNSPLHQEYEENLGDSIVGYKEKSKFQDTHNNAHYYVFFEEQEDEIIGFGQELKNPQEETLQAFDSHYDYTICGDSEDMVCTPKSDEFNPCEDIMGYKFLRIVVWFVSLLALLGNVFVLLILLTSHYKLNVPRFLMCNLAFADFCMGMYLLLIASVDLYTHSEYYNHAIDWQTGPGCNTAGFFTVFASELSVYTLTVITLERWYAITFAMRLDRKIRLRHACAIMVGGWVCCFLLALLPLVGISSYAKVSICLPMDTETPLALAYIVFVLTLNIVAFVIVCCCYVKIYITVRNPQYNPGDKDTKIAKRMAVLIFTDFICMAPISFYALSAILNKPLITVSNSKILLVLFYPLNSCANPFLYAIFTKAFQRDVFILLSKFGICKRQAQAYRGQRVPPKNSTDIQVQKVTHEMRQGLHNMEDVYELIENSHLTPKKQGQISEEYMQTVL

As for `Nc1nc2ncc(CNc3ccc(C(=O)N[C@@H](CCC(=O)O)C(=O)O)cc3)nc2c(=O)[nH]1`, the Potency result in test [1], in test [2], in test [3], in [4], in [5] and in test [6] was “inactive” each time. Moreover, the Potency result in test [7], in test [8], in [9], in [10], in test [11] and in [12] was “inactive” in each case. Further, in test [13], the Potency entry is “inactive”.
`Cc1cc(Cc2ccc(N)c(C)c2)ccc1N`: the Potency entry in [1], in test [2], in test [3], in test [4], in test [5] and in test [7] was “inactive” each time. For the same compound, the Potency result in test [9], in test [10], in test [11], in test [12], in test [13] and in test [15] was “inactive” throughout. Also, the Potency in test [6] was 48.6 µM (active). Also, in test [14], the compound was classed as inactive.
Take `C/C=C(C)/C=C/C=C(C)C`: the Potency result in test [1], in test [2], in test [3], in test [4], in test [5] and in test [6] was “inactive” throughout. Moreover, the Potency result in test [7], in [9], in [10], in [11], in [12] and in test [13] was “inactive” in each case. In test [15], the Potency result is “inactive”. In test [14], the call was inactive.
With `CCCCOCCOCCOC(=O)CCCCC(=O)OCCOCCOCCCC`, the Potency result in test [1], in [2], in [3], in test [4], in test [5] and in test [6] was “inactive” each time. For the same compound, the Potency entry in test [7], in [9], in test [10], in [11], in test [12] and in [13] was “inactive” throughout. Further, the compound was classed as inactive in test [14].
In the case of `Cc1ccc(C(=O)O)o1`, the Potency result in [1], in [2], in test [3], in test [4], in test [5] and in test [6] was “inactive” each time. The Potency entry in [7], in [8], in test [9], in [10], in [11] and in test [12] was “inactive” in each case. The Potency entry in test [13] and in test [15] was “inactive” each time. Further, the compound was classed as inactive in test [14].
On to `OC[C@@H](O)[C@@H](O)[C@H](O)[C@@H](O)CO`, for which the Potency entry in [1], in [2], in test [3], in test [4], in [7] and in test [16] was “inactive” each time. Moreover, the Potency result in test [17], in [8], in [9], in test [10], in test [11] and in test [18] was “inactive” in each case. Further, the Potency entry in [12] and in test [13] was “inactive” each time. The result in [14] was inactive. Moreover, the activity change, positive = activation in test [19] was 3.67% (inactive) and 4.92% (inactive).
Regarding `CN(C)c1ccc(C(=N)c2ccc(N(C)C)cc2)cc1`, the Potency in test [1] is 24 µM (active) and 20.9 µM (active); in test [2], 55.7 µM (active) and inactive; in [3], 24 µM (active) and 23.4 µM (active); in test [4], 24 µM (active) and 26.3 µM (active); in test [5], 52.4 µM (active); in test [7], 30.3 µM (active) and 20.9 µM (active). The Potency in [11] was 39.6 µM (active) and 24.4 µM (active); in [13], 3.05 µM (active) and 2.97 µM (active). For the same compound, the Potency result in test [6], in test [9] and in [15] was “inactive” throughout. Also, the outcome in test [14] was inactive.
As for `OCC1CCCO1` (stereo unspecified), the Potency entry in test [1], in [2], in [3], in [4], in test [5] and in test [6] was “inactive” in each case. Also, the Potency entry in [7], in [9], in [10], in test [11], in test [12] and in [13] was “inactive” in each case. The Potency result in [15] is “inactive”. Besides, the compound was classed as inactive in test [14].
